Molecules are shown by their SMILES. Compounds without any hit were thinned out: in the full panel of roughly 83,000, 20% have a hit.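 Growth was measured after 48 h exposure to one concentration of compound in 96-well plates. Values under 10 count as active.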 Values without a mark were called inactive. Active and inactive are the calls of the source.

What all share (assay): NCI-60 one-dose screen, 48 h (100 = growth as untreated, 0 = no growth, -100 = all killed)
Test [1] relates to MALME-3M melanoma. To be noted: 10 µM unless noted.
In test [2] the test system is MDA-MB-231 breast. The conditions noted are these: 10 µM unless noted.
Test [3] concerns SF-268 CNS. The conditions noted are these: 10 µM unless noted.
The subject of test [4] is SF-295 CNS. The conditions noted are these: 10 µM unless noted.
For test [5], the system named is SF-539 CNS. The conditions noted are these: 10 µM unless noted.
In test [6] the test system is UACC-257 melanoma. To be noted: 10 µM unless noted.
The test system of test [7] is M14 melanoma. The conditions noted are these: 10 µM unless noted.
For test [8], the system named is HCT-15 colon. The conditions noted are these: 10 µM unless noted.
The test system of test [9] is HT29 colon. To be noted: 10 µM unless noted.
For test [10], the system named is SNB-75 CNS. The conditions noted are these: 10 µM unless noted.
The test system of test [11] is SNB-19 CNS. To be noted: 10 µM unless noted.
For test [12], the system named is U251 CNS. The conditions noted are these: 10 µM unless noted.
Test [13] relates to PC-3 prostate. The conditions noted are these: 10 µM unless noted.
Test [14] deals with UACC-62 melanoma. To be noted: 10 µM unless noted.
The test system of test [15] is LOX IMVI melanoma. To be noted: 10 µM unless noted.
For test [16], the system named is SK-MEL-28 melanoma. The conditions noted are these: 10 µM.
Test [17] relates to SK-MEL-2 melanoma. To be noted: 10 µM unless noted.
In test [18] the test system is RXF 393 renal. To be noted: 10 µM unless noted.
In test [19] the test system is SK-MEL-5 melanoma. To be noted: 10 µM unless noted.
Test [20] relates to K-562 leukemia. The conditions noted are these: 10 µM unless noted.

Turning to `COc1ccc(N2C(=O)CC(c3cc(OC)c(OC)c(OC)c3)C3C2=NC(=O)N3C)cc1` (configuration not stated), the growth in test [1] is 105%; in [2], 109%; in [3] it was 100%; in test [4] it was 101%; in test [5] it was 97.9%; in test [6] it was 98.2%. In addition, the growth in test [7] is 105%; in [8] it was 102%; in [9] it was 104%; in test [10] it was 99.5%; in test [11] it was 102%; in [12], 110%. In addition, the growth in test [13] is 100%; in test [14] it was 104%; in [15], 103%; in test [16] it was 108%; in test [17], 116%.
As for `Cn1nc(C(F)(F)F)c(-c2ccc(Cl)c(C(F)(F)F)c2)c1-c1ccc(OCc2ccc(Cl)cc2)cc1O`, the growth was 12.2% in test [1]; 8.7% (active) in test [2]; 26% in test [3]; 12.8% in [4]; 34.4% in test [5]; 2.35% (active) in test [6]. In addition, the growth was 35.4% in test [7]; 8.53% (active) in [8]; 20.4% in test [9]; 47.7% in [10]; 19.2% in test [11]; 0.822% (active) in test [12]. For the same compound, the growth in test [13] was 3.78% (active); in [14], 19.7%; in test [15], 5.24% (active); in test [16], 31.2%; in test [17], 1.95% (active).
For `O=c1nc2sc3nc4ccccc4cc3cc-2s1`, the growth in test [1] is 116%; in test [2], 108%; in [18], 117%; in test [3], 132%; in [4] it was 104%; in test [5] it was 101%. The growth in test [6] is 98.8%; in [7] it was 100%; in test [8], 104%; in test [9] it was 147%; in test [10] it was 116%; in test [11], 101%. For the same compound, the growth in test [12] was 115%; in test [19], 100%; in [14], 116%; in test [15], 111%; in test [16], 110%; in test [17], 112%.
Consider `CN(CCc1ccccc1)C(=S)N(C(=O)c1ccc([N+](=O)[O-])cc1)c1ccc(Cl)cc1`, for which the growth was 40.6% in test [20]; 101% in [2]; 91.7% in [3]; 110% in test [4]; 92.6% in test [5]; 101% in [6]. Besides, the growth in test [7] was 94.8%; in test [8], 83.9%; in test [9] it was 92.7%; in test [10], 97.2%; in test [11] it was 101%; in test [12] it was 90.4%. Besides, the growth in test [13] was 77.5%; in test [19], 98.3%; in [14], 92%; in [15] it was 61.3%; in test [16], 95.2%.
`COc1ccc(C2NCCc3c2[nH]c2ccccc32)cc1CN1CCN(c2ccc(F)cc2)CC1` (configuration not stated): the growth was 17% in test [20]; -32.5% (active) in test [2]; -9.51% (active) in test [18]; 76.4% in [3]; -67.2% (active) in test [4]; 58.8% in [5]. Moreover, the growth is -39.9% (active) in [6]; 8.26% (active) in [8]; -3.33% (active) in test [9]; 24.4% in [10]; 77.9% in test [11]; 26% in test [12]. The growth is 44.8% in [13]; -40.7% (active) in test [19]; 12.5% in test [14]; 2.51% (active) in test [15]; 67.9% in test [16].
For `O=C(CCN1C(=O)c2ccccc2C1=O)Nc1ccc(Cl)cc1`, the growth was 60.7% in test [20]; 114% in test [2]; 73.6% in test [3]; 28.4% in [4]; 86.5% in test [5]; 98.2% in test [6]. In addition, the growth in test [7] was 92.7%; in test [8] it was 61.7%; in [9] it was 44.4%; in test [10], 94.5%; in test [11] it was 90.3%; in [12], 62.2%. Further, the growth in [13] was 71.7%; in [19] it was 81%; in [14], 87.4%; in test [15] it was 60.2%; in [16], 117%; in test [17], 98.7%.
For the compound `COc1cc(C2C(C#N)=C(N)OC3=C2C(=O)c2ccccc2C3=O)cc(OC)c1OC` (configuration not stated), the growth was 47.8% in test [1]; 36.4% in [2]; 39.5% in test [3]; 23.2% in [4]; -19.6% (active) in test [5]; 50.5% in [6]. The growth was 20.1% in [8]; 106% in [9]; 7.57% (active) in [10]; 34.2% in test [11]; 17.9% in [12]; 19% in test [13]. Further, the growth in [14] is 25.9%; in test [15] it was 27.4%; in test [16] it was 58.1%; in [17], -2.31% (active).
With `O=C(c1ccccc1)N(C(=S)NCCc1ccc(Cl)cc1)c1ccccc1`, the growth was 58.1% in [20]; 112% in test [2]; 96.2% in [3]; 113% in test [4]; 104% in [5]; 95.8% in test [6]. Moreover, the growth is 101% in [7]; 86.2% in test [8]; 101% in [9]; 118% in test [10]; 104% in [11]; 87.6% in [12]. Moreover, the growth in [13] was 83.3%; in test [19], 98.3%; in [14], 96.9%; in [15], 68.2%; in [16], 113%; in test [17], 99.9%.
For the compound `Cc1ccc(Nc2nc(N)c3ccccc3n2)cc1Cl`, the growth was 51.3% in [20]; 27.2% in test [2]; 80.4% in [18]; 78.5% in test [3]; 81.5% in test [5]; 108% in [6]. For the same compound, the growth in test [7] was 80.3%; in test [8], 49.9%; in test [9], 27.4%; in [10], 95.2%; in test [11], 84.4%; in test [12], 61.8%. In addition, the growth in test [13] was 60.4%; in [19] it was 60.2%; in [14] it was 53.9%; in [15] it was 40.4%; in test [16], 102%; in test [17], 50.9%.
Regarding `Cc1nn(-c2nc3ccccc3[nH]2)c2c1C(c1ccc(OCC(N)=O)cc1)CC(=O)N2` (configuration not stated), the growth is 88.2% in test [1]; 103% in test [2]; 96.4% in test [3]; 69.5% in [4]; 100% in [5]; 110% in [6]. Further, the growth in test [7] was 80%; in [8], 98%; in [9] it was 109%; in test [10], 92.3%; in test [11], 103%; in [12], 110%. Besides, the growth was 97.4% in test [13]; 97.8% in test [14]; 109% in test [15]; 105% in test [16]; 107% in test [17].
On to `Cc1ccc2[nH]c(=O)cc(-n3nncc3Cn3c4ccccc4c4ccccc43)c2c1`, for which the growth was 93.5% in [1]; 97.6% in test [2]; 86.4% in [3]; 98.9% in test [4]; 94% in [5]; 97.5% in test [6]. Further, the growth in test [7] is 105%; in test [8] it was 99%; in test [9], 113%; in test [10], 81.2%; in [11], 97.1%; in test [12], 99.2%. The growth was 92.8% in test [13]; 94.5% in test [19]; 94.9% in [14]; 98.2% in test [15]; 108% in test [16]; 103% in [17].
As to `COc1cc(/C=C/C(=O)N2c3ccccc3CC2C)c(OC)c2c1OCO2` (configuration not stated), the growth in test [1] is 101%; in test [2], 92.2%; in test [3], 97%; in test [4], 83.6%; in test [5] it was 98.3%; in [6], 100%. Further, the growth in test [7] was 90.7%; in test [8], 69.8%; in [9] it was 83.8%; in [10], 97.2%; in test [11], 96.2%; in [12], 87.6%. The growth in test [13] is 68.7%; in test [14], 84.5%; in test [15], 94.3%; in [16] it was 90.7%; in test [17] it was 98.6%.
Take `Cc1cccc(NC(=O)c2sc3nc4c(cc3c2N)CCCC4)c1C`: the growth in test [1] was 45.7%; in test [2], 38.6%; in test [3], 34.9%; in test [4] it was 6.95% (active); in test [5], -12.2% (active); in [6] it was 66.3%. In addition, the growth in test [7] was 4.97% (active); in test [8], 16.2%; in [9], 2.81% (active); in test [10] it was 10.8%; in [11] it was 26.2%; in test [12], 15.1%. Moreover, the growth in [13] is 21.2%; in test [14], 38.7%; in [15], 42.3%; in test [16], 68.5%; in test [17], 49.1%.
`COC(=O)C1(C)COP(=O)(Nc2ccc(OC)cc2)OC1` (configuration not stated): the growth in test [1] was 116%; in test [2] it was 110%; in [18], 113%; in test [3], 103%; in [4], 107%; in test [5], 104%. Moreover, the growth in test [6] was 98.7%; in test [7], 102%; in test [8], 108%; in test [9] it was 101%; in test [10] it was 92.1%; in test [11] it was 103%. In addition, the growth is 104% in test [12]; 99.8% in [13]; 105% in test [19]; 108% in [14]; 96.3% in test [15]; 108% in test [16]. In test [17], the growth is 96.4%.
Take `CC1=CCC(OC(=O)C(C)(C)CCC(O)(C(=O)OC2(C(C)C)CCC3(C)OC3C2)C(C)C)(C(C)C)CC1` (configuration not stated): the growth in test [1] is -84.1% (active); in [2] it was -63.1% (active); in test [18], -91.2% (active); in test [3], -74.5% (active); in test [4], -92.2% (active); in [5], -97.3% (active). For the same compound, the growth in [6] was -57.6% (active); in test [7] it was -81% (active); in test [8], -59.8% (active); in test [9], -70.2% (active); in test [10] it was -98% (active); in [11] it was -97.2% (active). Further, the growth is -98.8% (active) in test [12]; -97.2% (active) in [19]; -94.2% (active) in [14]; -90.5% (active) in test [15]; -96.9% (active) in test [16]; -91.6% (active) in test [17].

These data come from PubChem BioAssay (NCI).
